The values below come from publication PMC12136788.

Positions count from the first letter of the chain named. In all, about 5,800 sequences were measured (“enrichment r”: median about 0.68, highest 2% from about 11 on). For the sample, the highest values were picked, then their nearest neighbours and some sequences at random.

The labels stand for the following.
B1: chr4:168927217:168927233:+|3pUTR|ENSG00000129116|msi1_unk|total|mutant (ssRNA)
RNA: GGGAGUUCUACAGUCCGACGAUCAACCACCCAAAUGACCAAGGCAUAUACCGUAUUUGGAGGAAUCAGGGGUUUGGAAGGAGCCGGGAGGAGAAUGAAGGAAAAUGCAACCAGCAUGAUUACCGUGUGUUCAUUCCGAUAAAACAACAGAGGAUUGAGCAUCA
B2: ENSG00000198589:be:win_7401|CDS|ENSG00000198589|bound_else_gene|NA|bound_elsewhere_windowed (ssRNA)
RNA: GGGAGUUCUACAGUCCGACGAUCUUCUCAACUACUCAUAGAGCCCCAUCCUCCCAGAGGUUCUGCCAUGCAAGUGAGUCCAUUGAUGUUCACAGACAAAGCCCAGCAGGAUGUUAUCAUGGUCCUCAAGUUUCCCUCCAACUCCAACAGAGGAUUGAGCAUCA
B3: chr5:128187618:128187661:+|3pUTR|ENSG00000064651|msi1_unk|total|mutant (ssRNA)
RNA: GGGAGUUCUACAGUCCGACGAUCUCCUUUAUAAGUCAUUAAAAUAAUGUUUCAUCAAAUGGUUAAAUGGACCACUGGUUUCUCCGAGAAAUGUUUUCCGGCUUAAUUCAUUCAAUUGUCAAGUACACUCCGUCUUAAUACACUCAACAGAGGAUUGAGCAUCA
B4: chr1:159061598:159062691:-|three_prime_utr|ENSG00000163568|control|control|control (ssRNA)
RNA: GGGAGUUCUACAGUCCGACGAUCUCAAUCAGAUUGUAAGUUACCUGAAAGCUGCAGUUCACAGGCUCCUCUCUCCACCAAAUUAGGAUAGAAUAAUUGCUGGAUAAACAAAUUCAGAAUAUCAACAGAUGAUCACAAUAAACACAACAGAGGAUUGAGCAUCA
B5: chr10:95606323:95606429:-|3pUTR|ENSG00000059573|unk|total|mutant (ssRNA)
RNA: GGGAGUUCUACAGUCCGACGAUCCCAUGGCUGCUUUGUGUCACCUCAGUGACUUACAGUCCCCCUUGGCAUUCCGUUGGUACCCGAGCCAGUCAUCCUUAACAAAUCUUUUCACAUUUUAUUUCUUUCACAUGCCGUCAUCUUCAACAGAGGAUUGAGCAUCA
B6: chr10:95606323:95606429:-|3pUTR|ENSG00000059573|unk|FALSE|bound_elsewhere (ssRNA)
RNA: B5 RNA with C73U, C74A, C83U, C84A, C134U, C135A
B7: chrX:107070192:107070425:-|CDS|ENSG00000089682|control|control|control (ssRNA)
RNA: GGGAGUUCUACAGUCCGACGAUCCGUUCUAGGAGCCAAAUGGCAGAAAAGGACUGGGAGGACCUCAACAUUUAGUAUUCUCUUAGUUUCCUUGCUUUCAGAAACAGUGUUCACAUCUUCAGCCAUGUAUGGCAUUCCCCAUCUCAACAGAGGAUUGAGCAUCA
B8: chr14:106116634:106116941:-|CDS|ENSG00000211941|control|control|control (ssRNA)
RNA: GGGAGUUCUACAGUCCGACGAUCUGGAUCCGCCAGGCUCCAGGGAAGGGGCUGGAGUGGGUUUCAUACAUUAGUAGUAGUAGUAGUUACACAAACUACGCAGACUCUGUGAAGGGCCGAUUCACCAUCUCCAGAGACAACGCCCAACAGAGGAUUGAGCAUCA
B9: ENSG00000070961:be:win_4601|3pUTR|ENSG00000070961|bound_else_gene|NA|bound_elsewhere_windowed (ssRNA)
RNA: GGGAGUUCUACAGUCCGACGAUCUCAGACUAUCAAACUACAAGAGAACCUUAGUCUUUUUUGUUUUUGUCUAAACAUGUUAGUUUAGUGAUGUCUUGGUGAACUGUGAGUGAACUGUAUUGAUUUUUCUAAUCUUUAGAGACCCAACAGAGGAUUGAGCAUCA
B10: ENSG00000157823:stop:overlap|stop_codon|ENSG00000157823|stop_codon|NA|stop_codon (ssRNA)
RNA: GGGAGUUCUACAGUCCGACGAUCUCCGCUUCUACCAGCGUUUCAAGAAAUUCAACAGCAGAUUGUUCGAGAGACUUUCCAUCUAGUCCUCAAGCGGGAUGACAACAUCUGUAACUUCUUGGAGGGUGGAAGUUUGAUUGGUGGCAACAGAGGAUUGAGCAUCA
B11: chr13:42321371:42321394:+|3pUTR|ENSG00000023516|msi1_unk|FALSE|overlapping (ssRNA)
RNA: GGGAGUUCUACAGUCCGACGAUCUUCUGUUUAUGGUGUAAUCAUUCUGAGGUGAGGCUUUUCUUAUUUCCUUUGCAUUUUGCUAGAGCUGUGCUGAGUUCAGCAUUUGCUUAUUUAACCACUACAUAAUGACAGACCAGUUAUCAACAGAGGAUUGAGCAUCA
B12: chr2:65312585:65312700:-|3pUTR|ENSG00000198369|unk|FALSE|unique (ssRNA)
RNA: GGGAGUUCUACAGUCCGACGAUCUGGACCAGGGCUAGAAUGGGGAUUUCAGGUUUCUAUGAGCCUCCCCAUUACCCCUAAAGUAGAACAUUUUUUAAAUUGUGUUGCCACCACUUCUAAAAAUUUAGCAAUAUUAGAAUAGGACAACAGAGGAUUGAGCAUCA
B13: chrX:135156539:135157311:-|three_prime_utr|ENSG00000169551|control|control|control (ssRNA)
RNA: GGGAGUUCUACAGUCCGACGAUCUUUAUUCUGUUUAUCUUUCCUUUUAUGAGCAGUAAAGGGGCUGGUUUAACUUAAAAGGUUAGCUUAGUAAGCCUAAAUAGUAUUUUAUAUAUGACUUUUCUGGCAAAUCUAAUUGAGACACAACAGAGGAUUGAGCAUCA
B14: chr7:7573188:7573293:+|CDS|ENSG00000164654|unk|total|mutant (ssRNA)
RNA: GGGAGUUCUACAGUCCGACGAUCCCAUAUUUCCACGAUCGUGUUGCUUCCUUCUAUGAAGGUCAGGUUGCAAUAUGGGAUCUCCGAAAAUUUGAGAAGCCAGUUUUGACAUUGACUGAGCAACCAAAACCCUUAACAAAAGUACAACAGAGGAUUGAGCAUCA
B15: chr17:29548703:29548809:+|3pUTR|ENSG00000160551|unk|FALSE|bound_elsewhere (ssRNA)
RNA: GGGAGUUCUACAGUCCGACGAUCAGCACUUGUGAGUGAAAAAUCAUGUAAUUAUCUGUAAAUAUGUAGCUAACAAAUUGACCUAGUUUCUGUAUUUUUUUGUUUUUGUACUAAAGUUUAUAGGUCUGUGCCAGCUAGAGAGAACAACAGAGGAUUGAGCAUCA
B16: chr7:157269180:157269282:+|3pUTR|ENSG00000009335|unk|total|mutant (ssRNA)
RNA: GGGAGUUCUACAGUCCGACGAUCAUUUCCGGUUGUUUUAUGUUGAAUGUUCUAUAUCUUAUCCGUUAAUUUGUAUAUUUUAUCCGUAUUUUGGAAACCGCAUAUCUGAGACUGAAGAGAAAUUGACAAUUCACUUAUUUGUGGCAACAGAGGAUUGAGCAUCA
B17: chr19:34469546:34469571:+|3pUTR|ENSG00000126261|msi1_unk|FALSE|overlapping (ssRNA)
RNA: GGGAGUUCUACAGUCCGACGAUCGUUGCCUUUUUAAUGUAAAUACCCGUAGGUAUCAUUAAUAGUUUCAAAAUAUUGUGGUUUAGUAAAGUUGAUACCUGGUUAUAAAUAUUAUGCCUUUAUUUUUGGCUAGAAGAAGAAUUACAACAGAGGAUUGAGCAUCA
B18: chr15:67202635:67202736:-|3pUTR|ENSG00000103591|msi1|FALSE|unique (ssRNA)
RNA: GGGAGUUCUACAGUCCGACGAUCUGCCAAAAUUGCCCUUAUCAUGUUGGCUGCCUGACUUGUUUAUAGGGUCCCCUUAAUUUUAGUUUUUAGUAGGAGGUUAAGGAGAAAUCUUUUUUUUCCUCAGUAUAUUGUAAGAGAGUGCAACAGAGGAUUGAGCAUCA
B19: chr18:2804133:2804242:+|3pUTR|ENSG00000101596|unk|FALSE|unique (ssRNA)
RNA: GGGAGUUCUACAGUCCGACGAUCGGUUAAAGAGAAAUGACUUUUUAGGAACUAGACUUGAACGUAUAAUUAAUAUGUGGAACUAGUUUGCUUUUAUAAUUCAUUGUAUCAAGAAGGAGUCAUGUUUUAAAUCCAAGGCAUUGACAACAGAGGAUUGAGCAUCA
B20: chr8:23844609:23844711:-|3pUTR|ENSG00000159167|msi1|FALSE|unique (ssRNA)
RNA: GGGAGUUCUACAGUCCGACGAUCUUUAGGGGUGUUGACACACCAGUUUUGAGUGUACUGUGCCUGGUUUGAUUUUUUUAAAGUAGUUCCUAUUUUCUAUCCCCCUUAAAGAAAAUUGCAUGAAACUAGGCUUCUGUAAUCAAUCAACAGAGGAUUGAGCAUCA
B21: chr1:68475836:68475940:-|3pUTR|ENSG00000024526|unk|total|mutant (ssRNA)
RNA: GGGAGUUCUACAGUCCGACGAUCAUGCCCAGGGCCUAACUUACACUAAUUAAAUCUGAAUUUUGGGGAUGUUGUACCGGGAUCCGUAUUUUUUUUAAUCCCGGUGAUUCCAAUAUUCAGCCAACUGUGAGAAUCAAUGGCCUACAACAGAGGAUUGAGCAUCA
B22: chr7:157269180:157269282:+|3pUTR|ENSG00000009335|unk|FALSE|unique (ssRNA)
RNA: B16 RNA with C28U, C29A, C62U, C63A, C83U, C84A, C97U, C98A
B23: chr1:68475836:68475940:-|3pUTR|ENSG00000024526|unk|FALSE|unique (ssRNA)
RNA: B21 RNA with C76U, C77A, C83U, C84A, C100U, C101A

This experiment deals with T1, UNK ZnF1-6 (called full-length) (human, UniProt Q9C0B0 30-357).
T1 sequence: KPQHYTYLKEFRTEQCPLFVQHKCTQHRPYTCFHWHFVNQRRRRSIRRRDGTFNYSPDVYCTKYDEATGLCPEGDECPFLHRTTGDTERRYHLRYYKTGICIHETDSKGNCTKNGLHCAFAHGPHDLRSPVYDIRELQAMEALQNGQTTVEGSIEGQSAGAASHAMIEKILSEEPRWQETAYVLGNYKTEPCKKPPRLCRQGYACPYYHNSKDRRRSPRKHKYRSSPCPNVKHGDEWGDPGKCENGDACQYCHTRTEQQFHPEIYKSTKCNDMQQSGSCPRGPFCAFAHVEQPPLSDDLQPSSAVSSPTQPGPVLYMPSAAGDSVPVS
Briefly: nsRBNS (natural sequence RNA bind-n-seq); RBNS binding buffer (assumed for nsRBNS): 25 mM Tris pH 7.5, 150 mM KCl, 3 mM MgCl2, 0.01% Triton X-100, 500 ug/ml BSA, 20 U/ml SUPERase-In, 4 C; UNK is unkempt and MSI1 is Musashi-1; names of the RNAs are library labels; protein concentration not given here; high values mean tight binding.
On to B1, for which the binding signal stood at 0.58 enrichment R.

B2 showed a binding signal of 0.555 enrichment R.

Turning to B3, the binding signal is 0.678 enrichment R. The result for B4 reads 1.86 enrichment R. With B5 the figure was 6.24 enrichment R; with B6, 15.5 enrichment R. With B7 the figure was 3.69 enrichment R; with B8, 1.12 enrichment R; with B9, 2.66 enrichment R. As to B10, the binding signal is 0.633 enrichment R.

In turn, B11 registered a binding signal of 0.605 enrichment R.

As for B12, the binding signal worked out at 13.9 enrichment R. The result for B13 reads 1.68 enrichment R; that for B14, 0.291 enrichment R. With B15, the binding signal turned out to be 6.33 enrichment R. The result for B16 reads 0.843 enrichment R; that for B17, 9.94 enrichment R; that for B18, 15.9 enrichment R. Take B19: the binding signal came out at 0.789 enrichment R. Turning to B20, the binding signal came out at 0.924 enrichment R.

Regarding B21, the binding signal stood at 0.698 enrichment R.

On to B22, for which the binding signal turned out to be 19.7 enrichment R. The result for B23 reads 11.6 enrichment R.
